Among the data in PubChem BioAssay (EPA / NIEHS) are outcome and AC50 values, retold here.

A short description of assay [1]: CEETOX_H295R_MTT_cell_viability: Viability Assessment in the CeeTox HT-H295R MTT Assay (AID 2283718; active means hit-call score of the fitted dose curve at least 0.9, where 1 is the maximum; inactive means score below 0.9). In outline: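 H295R cells prestimulated 48 h with 10 uM forskolin, then exposed 48 h to test chemical (0.1% DMSO final). Viability by MTT (0.5 mg/ml, 4 h, 37 C), absorbance 570/650 nm; percent change versus DMSO, bidirectional fit.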
A short description of assay [2]: Tanguay_ZF_120hpf_ActivityScore_legacy: (Legacy) Oregon State University Tanguay Lab 120 Hour Post-fertilization zebrafish Assay Score for Activity (AID 2283742).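 On AC50: static exposure from 6 hpf until 120 hpf at 28 °C.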 The gist of the method:
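Tropical 5D wild-type zebrafish embryos, dechorionated with pronase at 4 hpf, were exposed singly from 6 hpf to 120 hpf statically at 28C in 0.64% DMSO. Malformations and mortality were scored as binary by brightfield, with the activity score combining 18 morphology components.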

A short description of assay [3]: ACEA_AR_agonist_AUC_viability: ACEA Biosciences xCELLigence Real-Time Cell Analysis on Androgen Receptor Agonism for Viability (AID 2283775).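 On AC50: viability read 80 hours after compound addition.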 In outline: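 Real-time impedance tracking of 22Rv1 growth, readings every 5 min for 5 h then hourly; area-under-curve viability endpoint at 80 hours, relative to DMSO. Compounds at eight concentrations, 1:4 steps, top 100 uM, n = 2.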

Assay [4] is described as follows: ACEA_AR_antagonist_AUC_viability: ACEA Biosciences xCELLigence Real-Time Cell Analysis on Androgen Receptor Antagonism for Viability (AID 2283776).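 Further: 22Rv1 human prostate cancer cells growing on impedance electrode plates; hits lower the growth signal relative to DMSO meaning cytotoxicity.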 The gist of the method: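 Real-time electrical impedance tracks 22Rv1 proliferation after continuous compound exposure (top 100 uM final, 1:4 steps, 8 concentrations). The 80 h area-under-curve serves as the cytotoxicity readout relative to DMSO.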

Assay [5] can be described thus: STM_H9_OrnCyssISnorm_ratio: Stemina devTOX quickPredict H9 human embryonic stem cell (hESC)-based Assay for Ornithine (ORN):Cystine (CYSS) Ratio (AID 2283714). The gist of the method: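 Undifferentiated H9 hESCs were exposed to compound for 72h with media and chemical replaced every 24h. Final 24-h conditioned media were deproteinized and analysed by UPLC-HRMS. ORN and CYSS peak areas were normalized to C13 internal standards and the ratio taken versus 0.1% DMSO.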

For assay [6], the target named is Luciferin 4-monooxygenase (Photinus pyralis) (UniProt P08659). Briefly: CCTE_Simmons_QuantiLum_inhib_2: CCTE's Firefly Luciferase Inhibition Assay, Simmons Lab (AID 2283767).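 On AC50: potency for inhibitors that lower luciferase luminescence relative to DMSO.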 The gist of the method: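 Cell-free recombinant firefly luciferase (5 ng/well) in 200mM potassium phosphate with 1 mg/ml BSA, 30 min at 37C with 8 concentrations from 5 nM to 87.5 uM [final], 0.5% DMSO. Luminescence read after D-luciferin (150uM)/dATP (147uM) reagent injection, pH 7.8; triplicates.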
Sequence of Luciferin 4-monooxygenase (Photinus pyralis) (P08659 whole entry, looked up): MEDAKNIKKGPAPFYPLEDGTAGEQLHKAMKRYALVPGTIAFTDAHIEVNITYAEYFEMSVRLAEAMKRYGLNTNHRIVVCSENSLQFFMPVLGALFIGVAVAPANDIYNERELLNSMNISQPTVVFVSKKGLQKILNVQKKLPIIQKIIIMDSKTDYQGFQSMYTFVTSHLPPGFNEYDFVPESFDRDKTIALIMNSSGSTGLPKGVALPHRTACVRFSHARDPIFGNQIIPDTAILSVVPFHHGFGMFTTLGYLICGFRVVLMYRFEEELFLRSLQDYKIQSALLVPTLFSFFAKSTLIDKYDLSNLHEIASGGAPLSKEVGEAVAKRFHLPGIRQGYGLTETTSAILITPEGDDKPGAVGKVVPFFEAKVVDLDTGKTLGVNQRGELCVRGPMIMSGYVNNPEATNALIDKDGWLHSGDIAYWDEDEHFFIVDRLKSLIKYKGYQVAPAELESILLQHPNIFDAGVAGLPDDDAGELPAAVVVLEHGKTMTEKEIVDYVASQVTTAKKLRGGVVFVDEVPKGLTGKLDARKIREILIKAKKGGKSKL

Assay [7] is described as follows: ArunA_Migration_hNP: ArunA Biomedical's Oris Neuroprogenitor (hNP) Cell Migration Assay (AID 2283754). In outline:
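Human H9-derived hNP1 neuroprogenitors on Matrigel with LIF/bFGF, plated around seeding stoppers for 16 h at 37C; stoppers removed at start of 72 h chemical exposure. Calcein-AM staining, fluorescence 494/517 nm in detection zone; loss-of-signal vs DMSO; cytochalasin D control.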

The nature of assay [8]: ArunA_Migration_hNC: ArunA Biomedical's Oris Neural Crest (hNC) Cell Migration Assay (AID 2283755). In outline: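 Human H9-derived neural crest stem cells, 60,000/well on Matrigel, 16 h at 37C, then 72 h chemical exposure after seeding-stopper removal. Migration into detection zone read as calcein-AM fluorescence (ex494/em517), relative to DMSO.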
Assay [9] in a line: ArunA_NOG_NucleusCount: ArunA Biomedical's Neurite Outgrowth (NOG) Assay for Nucleus Count (AID 2283756). In outline:
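Human H9-derived differentiated neurons were exposed for 48 h right after seeding. Hoechst-stained nuclei gated by size and intensity were counted by automated high-content imaging as viable neurons. Loss of signal vs DMSO.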

Assay [10] is described as follows: ArunA_NOG_BranchPointsPerNeurite: ArunA Biomedical's Neurite Outgrowth (NOG) Assay for Branch Points Per Neurite (AID 2283759). In outline: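 Automated image analysis traced neurites (processes >10 um) from valid cell bodies after Hoechst and βIII-tubulin staining. hNN cells from H9 embryonic stem cells, 48 h exposure. Fitted bidirectionally against DMSO.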
The subject of assay [11] is zebrafish Androgen Receptor (AR), gene 100005148. Briefly: ATG_zfAR_XSP1: Attagene TRANS-FACTORIAL Multi-Species (XSP1) HepG2 Assay for zebrafish Androgen Receptor (AR) (AID 2283771). The gist of the method: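 HepG2 cells were transiently transfected with a zebrafish AR-GAL4 reporter system and partially stimulated with 3 nM 6-alpha-fluorotestosterone. Reporter mRNA was measured after 24 h dosing by RT-PCR with capillary electrophoresis, and gain-of-signal was fitted relative to DMSO.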

The target in assay [12] is zebrafish Estrogen Receptor (ESR1), esr1 (gene 259252) (UniProt P57717). Kind of assay: ATG_zfER1_XSP1: Attagene TRANS-FACTORIAL Multi-Species (XSP1) HepG2 Assay for zebrafish Estrogen Receptor (ESR1) (AID 2283772). The gist of the method:
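Exogenous chimeric receptor-GAL4 activity is measured in transiently transfected human HepG2 liver cells after 24 h compound exposure. Reporter transcripts are detected by RT-PCR and fluorescent capillary electrophoresis, analysed for signal gain relative to DMSO.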

The test system of assay [13] is zebrafish Estrogen Receptor (ESR2B), gene 317733. Briefly: ATG_zfER2b_XSP1: Attagene TRANS-FACTORIAL Multi-Species (XSP1) HepG2 Assay for zebrafish Estrogen Receptor (ESR2B) (AID 2283773). In outline: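 HepG2 cells transiently transfected with multiple GAL4-UAS reporter units expressing chimeric zebrafish ER2b-Gal4; 24 h chemical exposure with 3 nM 6-alpha-fluorotestosterone present. Reporter mRNA measured by RT-PCR and capillary electrophoresis; gain of signal fitted versus DMSO.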

Assay [14] deals with frog Estrogen Receptor (ESR2), gene 100174814. Kind of assay: ATG_frER2_XSP1: Attagene TRANS-FACTORIAL Multi-Species (XSP1) HepG2 Assay for frog Estrogen Receptor (ESR2) (AID 2283774). In outline:
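HepG2 cells transiently transfected with GAL4-UAS multiplexed reporter units expressing chimeric NR-Gal4 proteins; reporter mRNA measured 24 h after dosing by RT-PCR, FAM labeling, HpaI digestion and capillary electrophoresis. Gain-of-signal relative to DMSO; 3 nM 6-alpha-fluorotestosterone present.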

Structures are written as SMILES. Results filed as inconclusive are left out. The source made the active and inactive calls. How the source made its calls, unless noted: active means hit-call score of the fitted dose curve at least 0.9, where 1 is the maximum; inconclusive means response in the unintended direction; inactive means score below 0.9.

Sequence of zebrafish Estrogen Receptor (ESR1), esr1 (gene 259252) (P57717 whole entry, looked up, the tested form may be a part): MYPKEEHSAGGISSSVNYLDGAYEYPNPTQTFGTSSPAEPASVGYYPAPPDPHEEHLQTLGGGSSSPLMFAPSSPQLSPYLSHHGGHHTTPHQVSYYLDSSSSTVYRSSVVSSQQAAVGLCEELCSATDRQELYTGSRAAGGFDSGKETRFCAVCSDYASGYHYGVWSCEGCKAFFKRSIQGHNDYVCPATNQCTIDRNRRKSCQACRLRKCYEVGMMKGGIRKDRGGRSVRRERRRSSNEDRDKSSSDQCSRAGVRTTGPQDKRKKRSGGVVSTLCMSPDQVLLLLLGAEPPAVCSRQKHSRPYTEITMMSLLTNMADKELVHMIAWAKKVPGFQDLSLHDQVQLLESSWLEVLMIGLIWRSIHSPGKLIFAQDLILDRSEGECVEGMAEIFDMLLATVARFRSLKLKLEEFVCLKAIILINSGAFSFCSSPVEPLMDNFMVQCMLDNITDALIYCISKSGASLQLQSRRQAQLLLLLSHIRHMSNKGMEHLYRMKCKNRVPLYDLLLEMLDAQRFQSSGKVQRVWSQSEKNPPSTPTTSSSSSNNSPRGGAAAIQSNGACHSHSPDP

Regarding `CNC(=O)Oc1cccc2c1OC(C)(C)O2`, the outcome in assay [1], in assay [2], in assay [3] and in assay [4] was inactive.
`CCOP(=S)(OCC)Oc1cc(C)nc(C(C)C)n1`: in assay [5], the AC50 (as a rule, the midpoint of the concentration-response curve, whichever way the signal moves) was 75.2 µM (active). Besides, the outcome in [1], in assay [2], in assay [6], in assay [3] and in [4] was inactive.
With `CCOP(=O)(NC(C)C)Oc1ccc(SC)c(C)c1` (stereo unspecified), the compound was classed as inactive in assay [1] and in assay [6]. Moreover, the concentration at half-maximal activity (AC50) was 33.3 µM (active) in assay [2], 9.92 µM (active) in assay [3] and 32.7 µM (active) in assay [4].
As to `CCOP(=S)(OCC)Oc1ccc([N+](=O)[O-])cc1`, the outcome in assay [1], in [2], in assay [3] and in [4] was inactive. Also, the AC50 in assay [6] is 26.9 µM (active).
With `C[Si](Cn1cncn1)(c1ccc(F)cc1)c1ccc(F)cc1`, the concentration at half-maximal activity (AC50) in assay [5] is 50.7 µM (active); in assay [2], 35.9 µM (active); in [3], 60.4 µM (active); in [4], 50 µM (active). In addition, the compound was called inactive in assay [1], in assay [7], in assay [8], in assay [9] and in assay [10].
In the case of `COc1ccc(C(=CC(=O)N2CCOCC2)c2ccc(Cl)cc2)cc1OC`, the result in assay [5], in assay [1] and in assay [3] was inactive. The AC50 is 42.9 µM (active) in assay [2] and 15.2 µM (active) in [4].
Turning to `O=C(O)c1cc(Oc2ccc(C(F)(F)F)cc2Cl)ccc1[N+](=O)[O-]`, the compound was called inactive in assay [1], in [2] and in assay [4]. The concentration at half-maximal activity (AC50) in [3] was 50 µM (active).
In the case of `Cc1ccn2nc(S(=O)(=O)Nc3c(F)cccc3F)nc2n1`, the outcome in assay [1], in [2], in assay [3] and in [4] was inactive.
As to `CCc1cccc(C)c1N(C(=O)CCl)C(C)COC` (stereo unspecified), the outcome in assay [1], in assay [2], in assay [11], in [12], in assay [3] and in [4] was inactive. Also, the values for the AC50 in assay [13] and in assay [14] were 35.8 µM (active) and 48.9 µM (active), respectively.
Take `CCCCOC(=O)[C@@H](C)Oc1ccc(Oc2ccc(C#N)cc2F)cc1`: the concentration at half-maximal activity (AC50) in [5] was 84.8 µM (active); in assay [3] it was 27.6 µM (active); in [4], 62.3 µM (active). In addition, the result in [2] was inactive.
As for `CCOC(=O)COc1cc(-c2nn(C)c(OC(F)F)c2Cl)c(F)cc1Cl`, the outcome in assay [1], in [2] and in [3] was inactive. The AC50 in assay [4] is 16.6 µM (active).
Take `CC(C)N(C(=O)SCC(Cl)=C(Cl)Cl)C(C)C`: the AC50 in assay [5] was 12.2 µM (active); in [3], 89.9 µM (active); in [4], 81 µM (active). In assay [2], the result was inactive.
With `CN(C)NC(=O)CCC(=O)O`, the result in assay [1], in assay [2], in assay [3] and in assay [4] was inactive.
As to `CCC(=O)Nc1ccc(Cl)c(Cl)c1`, the compound was called inactive in [1], in [2], in assay [6] and in [3]. Also, the AC50 in assay [4] is 20.7 µM (active).
